Hits are enriched below; roughly 3.4% of the tested compounds scored in any of these assays.
Mito fusion yeast = mitochondrial division inhibition or fusion activation | S. cerevisiae fusion-defective mutant growth rescue, CellTiterGlo 48 h | 320,000 compounds, 0.23% hits | Potency, µM (titrated, usually from 46.1 µM), inactives show top-dose growth rescue (activation), hits mostly activators; also: % of control where 0% means no effect; nearly all actives have a fitted effect of over 45% in size
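Read-out: ATP-based luminescence (CellTiterGlo, 10 min ambient) reporting growth of fusion-defective ts yeast after 48 hours at 37C on glycerol/ethanol YPEG medium in the presence of compound.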
PLK1 PBD inh = inhibitors of human PLK1 polo-box domain binding; P53350; Plk1 PBD binding of FITC phosphopeptide, fluorescence polarization; Potency, µM, for the others: max response, negative = inhibition, actives largely listed as inhibitors; 360,000 compounds, 2.8% hits; AID 720504; also: series mostly up to about 57 µM; % is scaled to controls: 0 for no effect and ±100 for the full control effect; nearly all actives have a fitted effect of over 65% in size
KAT2A inh = blocks human GCN5L2 histone acetyltransferase; Q92830; GCN5L2 HAT assay, ThioGlo1 CoA-SH fluorescence; Potency, µM (titrated, usually from 58.9 µM), without a hit: top-dose activity change, negative = inhibition, usual class: inhibitors; 390,000 compounds, 0.21% hits; also: % is scaled to controls: 0 for no effect and ±100 for the full control effect
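Free CoA generated was detected with ThioGlo1 (50uM) fluorescence at Ex340nm/Em540nm, read immediately and after 20 min at room temperature. Enzyme, 20 nM in HEPES pH 7.5 buffer, saw compounds 15 min before adding 75uM H3(1-25) peptide and 70uM acetyl-CoA.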
GLS inhibitor = glutaminase GLS (human) inhibition. Potency, µM (highest dose often 45.5 µM), for inactives: top-dose activity change, negative = inhibition, usual class: inhibitors. GLS enzymatic activity, qHTS titration. 410,000 compounds, 0.21% hits. O94925; also: % is scaled to controls: 0 for no effect and ±100 for the full control effect
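Compounds were pin-transferred onto hKGA, after which L-glutamine (1 mM solution) and a detection mix of glutamate oxidase, HRP and Amplex Red were added. Initial and 30 min RT fluorescence reads were collected.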
PKM2 activator = increases activity of human pyruvate kinase M2. P14618. purified PKM2, Kinase-Glo ATP luminescence, activation; response scale: 0% is enzyme alone, no compound. Potency, µM (top dose mostly 57.5 µM), inactives show at the highest dose activation, actives largely listed as activators. 260,000 compounds, 0.34% hits. AID 1631; also: % is scaled to controls: 0 for no effect and ±100 for the full control effect; nearly all actives have a fitted effect of over 55% in size
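ATP formation by purified human PK-M2, quantified via coupled luciferase luminescence after 1 h at room temperature with 0.1 mM ADP and 0.5 mM PEP final.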
VDR inh = vitamin D3 receptor (human) inhibition | VDR-SRC2-3 peptide fluorescence polarization, 2 h | AID 504847 | Potency, µM, without a hit: max response, negative = inhibition, most hits filed as inhibitors | 400,000 compounds, 0.93% hits | P11473; also: % is scaled to controls: 0 for no effect and ±100 for the full control effect
Target sequence (P11473 whole entry, looked up): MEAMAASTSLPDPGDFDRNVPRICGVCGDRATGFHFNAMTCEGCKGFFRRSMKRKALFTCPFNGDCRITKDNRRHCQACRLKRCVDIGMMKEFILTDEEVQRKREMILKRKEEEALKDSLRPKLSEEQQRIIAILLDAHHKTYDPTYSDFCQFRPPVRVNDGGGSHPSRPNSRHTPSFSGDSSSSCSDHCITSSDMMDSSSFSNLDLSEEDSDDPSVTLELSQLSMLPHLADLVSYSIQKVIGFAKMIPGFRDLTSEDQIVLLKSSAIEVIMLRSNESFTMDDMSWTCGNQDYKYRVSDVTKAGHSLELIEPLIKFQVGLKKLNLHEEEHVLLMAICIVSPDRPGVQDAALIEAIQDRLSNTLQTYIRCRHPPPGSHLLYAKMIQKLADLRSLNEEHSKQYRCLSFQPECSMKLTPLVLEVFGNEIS
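Compounds are added to VDR with labelled SRC2-3 coactivator peptide and held 2 h at room temperature. Inhibition of the VDR–peptide interaction is then read as a change in fluorescence polarization.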
* = called active by the depositor; [ ] = another dose, or the depositor's remark. Calls follow the shape of the dose curve; as a rule, active = well fitted curve in the direction sought with a large enough effect; inconclusive = small, poorly fitted or top-dose-only effect, or another doubt; inactive = no such curve, though single readings can be large; an effect the other way counts as inactive or inconclusive. Potency is read from the fitted curve at half-maximal effect.

For Nc1nc(Sc2c([N+](=O)[O-])cc(C(F)(F)F)cc2[N+](=O)[O-])n[nH]1 the results were Mito fusion yeast 3%, PLK1 PBD inh 2.4µM*, KAT2A inh inconclusive, GLS inhibitor -13%, PKM2 activator -26% and VDR inh 32µM*.
Screening CCOC(=O)N1CCc2c(sc3c2c(=O)n(CCc2ccccc2)c(=O)n3Cc2ccc(F)cc2)C1 returned KAT2A inh -10%, GLS inhibitor -13% and VDR inh -6%.
`O=C(Cn1cnc2sc3c(c2c1=O)CCCC3)NCC(=O)Nc1c(F)cccc1F` gave Mito fusion yeast 0%, PLK1 PBD inh 34µM*, KAT2A inh -5%, GLS inhibitor 3% and VDR inh -13%.
Screening CCOc1ccc(NC(=O)c2cc3ccccc3cc2OC)cc1 returned Mito fusion yeast -5%, PLK1 PBD inh -4%, KAT2A inh -12%, GLS inhibitor -17%, PKM2 activator 1%[11.5 µM] and VDR inh 15%.
For Cc1ccc2c(c1)CCCN2S(=O)(=O)c1cccc(C(=O)Nc2ccccc2C(=O)O)c1 the results were PLK1 PBD inh 19µM*.
`COc1ccc(OCc2nnc3n2N=C(c2ccc(OC)cc2)CS3)cc1` gave Mito fusion yeast 6%, PLK1 PBD inh inconclusive, KAT2A inh -7%, GLS inhibitor -1%, PKM2 activator 2% and VDR inh -6%.
`COc1ccc(-c2nc(CS(=O)CC(=O)NC3CCCC3)c(C)o2)cc1` (stereo not drawn) gave Mito fusion yeast 11%, PLK1 PBD inh 27µM*, KAT2A inh 0%, GLS inhibitor 0% and VDR inh inconclusive.
Screening CC(=Cc1ccccc1)C=C1SC(=S)N(CCCC(=O)Nc2ccc(C(=O)O)c(O)c2)C1=O returned PLK1 PBD inh inconclusive and GLS inhibitor 23%.
For CCCCCCCCCCCCCCCCOCCOCCOCCOCCOCCOCCOCCOCCOCCOCCOCCOCCOCCOCCOCCOCCOCCOCCOCCOCCO the results were KAT2A inh 5%, GLS inhibitor -4% and VDR inh 2%.
Screening CC1CC(C)CN(CCCNC(=O)c2ccc3c(c2)NC(=O)CS3)C1 (stereo not drawn) returned Mito fusion yeast 0%, PLK1 PBD inh 30µM*, KAT2A inh -3%, GLS inhibitor 0% and VDR inh -2%.
Screening c1ccc2c(NCCc3c[nH]c4ccccc34)c3ccccc3nc2c1 returned Mito fusion yeast 7%, PLK1 PBD inh -5%, KAT2A inh -23%, GLS inhibitor 9% and VDR inh -24%.
For COc1ccccc1C(=O)Nc1ccc(-c2cc(C(F)(F)F)nn2-c2ccccc2)cc1 the results were KAT2A inh -10%, GLS inhibitor 6% and VDR inh 7%.
CCOC(=O)c1ccccc1NC(=O)COC(=O)CN1C(=O)C2CC=CCC2C1=O (stereo not drawn) was read as Mito fusion yeast 0%, PLK1 PBD inh -3%, KAT2A inh inconclusive, GLS inhibitor -1%, PKM2 activator -2% and VDR inh -3%.
O=Nc1nc2ncccn2c1-c1ccccc1 was read as PLK1 PBD inh 7.5µM*, GLS inhibitor 14% and VDR inh inconclusive.
CC(C)(C)NC[C@H](O)CSc1nc(-c2ccc(C(N)=O)s2)cs1 was read as KAT2A inh -25%, GLS inhibitor 5% and VDR inh -2%.
For COC1[C@@H](OC)C[C@H](C)[C@@H](OC)C2=CC(=O)C=C(NC(=O)/C(C)=C/C=C\[C@H](OC)[C@@H](OC(N)=O)/C(C)=C/[C@@H]1C)C2=O (stereo partly drawn) the results were KAT2A inh 36% and VDR inh 79µM*.
CC(=O)Nn1cc2c(c1-c1ccccc1)c(=O)n(C)c(=O)n2C was read as Mito fusion yeast -3%, PLK1 PBD inh -2%, KAT2A inh -6%, GLS inhibitor -7%, PKM2 activator 2% and VDR inh -1%.
